Screening data deposited in PubChem by National Center for Advancing Translational Sciences (NCATS).
KDM4E inh: blocks human JMJD2E demethylase activity. Potency, µM (top dose mostly 57.1 µM), actives largely listed as inhibitors. actives 1.6% (n = 230,000). AID 2147. JMJD2E catalytic domain, FDH-coupled NADH fluorescence (FDH is formaldehyde dehydrogenase); note: nearly all actives have a fitted effect of over 50% in size
NPSR antag: blocks cAMP signaling of the human neuropeptide S receptor. actives 1% (n = 220,000). Q6W5P4. CHO-NPSR cells, cAMP TR-FRET, antagonist mode. Potency, µM (highest dose often 38.3 µM), hits mostly inhibitors; note: nearly all actives have a fitted effect of over 50% in size
IMPase Li cell: cell-permeable IMPase inhibitors with lithium potentiation; CHO-M1 cells, IP1 TR-FRET (IP-One), carbachol + lithium; Potency, µM (top dose mostly 59.4 µM), most hits filed as inhibitors; AID 1457; actives 0.35% (n = 210,000);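 note: IP1 builds up when IMPase is blocked and the TR-FRET signal falls; nearly all actives have a fitted effect of over 50% in size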
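Readout is a homogeneous TR-FRET IP1 immunoassay (Ex 320, Em 665 and 620), where raised cytosolic IP1 lowers signal. Cells were CHO-M1 treated 30 min at 37C with test compounds plus a little lithium; AC50 values came from Hill-equation fitting.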
GCN5L2 inh-1: blocks human GCN5L2 histone acetyltransferase; Q92830; GCN5L2 HAT assay, ThioGlo1 CoA-SH fluorescence; Potency, µM (top dose mostly 58.9 µM), hits mostly inhibitors; actives 0.21% (n = 390,000); AID 504327
Target sequence (Q92830 whole entry, looked up): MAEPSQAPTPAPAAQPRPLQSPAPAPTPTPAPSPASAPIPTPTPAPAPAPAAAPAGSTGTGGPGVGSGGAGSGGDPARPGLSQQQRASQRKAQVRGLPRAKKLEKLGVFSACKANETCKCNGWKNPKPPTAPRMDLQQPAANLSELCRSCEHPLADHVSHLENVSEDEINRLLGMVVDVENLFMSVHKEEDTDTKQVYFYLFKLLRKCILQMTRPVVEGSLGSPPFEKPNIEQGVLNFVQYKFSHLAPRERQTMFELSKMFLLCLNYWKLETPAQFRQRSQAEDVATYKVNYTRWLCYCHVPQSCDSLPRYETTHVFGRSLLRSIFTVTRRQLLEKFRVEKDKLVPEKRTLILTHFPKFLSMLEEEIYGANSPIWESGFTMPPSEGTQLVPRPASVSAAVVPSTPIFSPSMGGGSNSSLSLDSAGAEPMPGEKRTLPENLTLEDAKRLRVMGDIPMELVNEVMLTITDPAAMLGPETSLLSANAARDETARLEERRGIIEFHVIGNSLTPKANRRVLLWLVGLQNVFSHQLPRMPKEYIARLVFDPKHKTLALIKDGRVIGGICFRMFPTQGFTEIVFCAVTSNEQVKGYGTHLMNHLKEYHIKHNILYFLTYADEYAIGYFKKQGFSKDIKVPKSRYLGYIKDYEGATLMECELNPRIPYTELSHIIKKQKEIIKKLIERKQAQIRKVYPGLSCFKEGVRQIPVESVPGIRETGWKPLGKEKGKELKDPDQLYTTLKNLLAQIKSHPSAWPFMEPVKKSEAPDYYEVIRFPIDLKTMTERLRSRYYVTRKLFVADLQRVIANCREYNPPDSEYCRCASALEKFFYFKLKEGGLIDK
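qHTS, 1536-well. 20nM enzyme, pH 7.5 HEPES/EDTA/Tween-20 buffer; 15 min compound preinc., RT. Start: 75uM H3(1-25), 70uM AcCoA, 50uM ThioGlo1. Read Ex340/Em540 at t=0 (autofluorescence flag) and t=20 min.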
Epigenetic derep: derepresses silenced GFP reporter in murine cells | Potency, µM (series often up to 53.9 µM), actives largely listed as activators | AID 1865 | murine LDR cells, GFP reporter derepression, 30 h | actives 0.2% (n = 280,000); note: nearly all actives have a fitted effect of over 60% in size
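Readout is the number of GFP-expressing murine LDR cells, counted by cytometry following washing. Cells were treated with compound for 30 h at 37 C; the stably integrated CMV-GFP locus is normally silent.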
Sfp PPTase inh: Sfp phosphopantetheinyl transferase inhibition; Q9F4F7; Potency, µM, usual class: inhibitors; AID 1490; Biochemical Sfp PPTase activity, qHTS; actives 3.5% (n = 310,000);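 note: the enzyme is Sfp with the accession as filed and its product quenches rhodamine fluorescence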
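Compounds were incubated with enzyme (final 15 nM) for 15 min at room temperature before substrate addition started the reaction. Fluorescence at 525 nm excitation, 598 nm emission was recorded immediately and after 30 minutes.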
C127i cell count: parental c127i cell effect of epigenetic modulator hits | mouse c127i parental cells, fluorescent cell count, 30 h | Potency, µM, most hits filed as activators | actives 20% (n = 60) | shares compounds with Epigenetic derep
HCC4017 viab: epigenetic modulators: cytotoxicity in HCC4017 lung cancer cells; AID 493071; shares compounds with Epigenetic derep; actives 30% (n = 45); Potency, µM (top dose mostly 46.1 µM), usual class: cytotoxic; HCC4017 NSCLC viability, CellTiter-Glo ATP luminescence, 72 h
H358 tox: epigenetic modulators: cytotoxicity in H358 lung cancer cells. shares compounds with Epigenetic derep. H358 NSCLC viability, ATP luminescence, 72 h. Potency, µM (doses to about 46.1 µM), actives largely listed as cytotoxic. actives 30% (n = 45)
GCN5L2 inh-2: confirmation of human GCN5L2 histone acetyltransferase inhibitors. actives 70% (n = 140). Potency, µM, usual class: inhibitors. shares compounds with GCN5L2 inh-1. GCN5L2 HAT, ThioGlo1 CoA fluorescence, 20 min
Numbers stand for hits; n = inactive; u = inconclusive; x = not tested or not shown; [ ] = remark or other dose. Rows were chosen to be rich in hits. Some 3.6% of all compounds tested hit in one or more screens of this group. Unless noted, calls come from the whole dose curve; as a rule, active = well fitted curve in the direction sought with a large enough effect; inconclusive = small, poorly fitted or top-dose-only effect, or another doubt; inactive = no such curve, though single readings can be large; an effect the other way counts as inactive or inconclusive.

SMILES	KDM4E inh	NPSR antag	IMPase Li cell	GCN5L2 inh-1	Epigenetic derep	Sfp PPTase inh	GCN5L2 inh-2	others
C[C@@H](c1ccccc1)N1C(=O)[C@H]2[C@H]3[C@H](O)[C@H](O)C/C(=N/OCc4ccccc4)[C@@H]3CC[C@@H]2C1=O	x	x	x	x	n[10.1 µM]	n	x
Cn1c(=O)c(-c2cccc(Cl)c2)nc2cncnc21	x	x	n	n	x	n	x
Cc1ccc(S(=O)(=O)NC(C(=O)Oc2ccc3c(C(F)(F)F)cc(=O)oc3c2)c2ccccc2)cc1 (centres undefined)	32µM	n	n	u	n	n	u
CCN=C1NN=C(c2ccc(C)cc2)CS1	n	n	n	n	n	u	x
Cc1ccc2[nH]c(=O)c(CN(CCc3ccccc3)Cc3nnnn3CC3CCCO3)cc2c1 (centres undefined)	u	n	n	n	n	n	x
Cc1ccc(S(=O)(=O)Oc2ccc(/C=C3/C(=N)N4C(=NC3=O)SN=C4S(C)(=O)=O)cc2)cc1	x	x	x	u	x	n	10
C/C=C(\C)[C@H](O)C[Si](C)(C)c1ccccc1	n	x	n	x	n	n	x
CCOc1ccc(NC(=O)c2nc(S(=O)(=O)Cc3ccccc3F)ncc2Cl)cc1	x	x	x	n	u	x	x	C127i cell count=n;HCC4017 viab=7.1µM;H358 tox=7.9µM
N=C1/C(=C/c2ccc(-c3cccc(C(=O)O)c3)o2)C(=O)N=C2SC=C(c3ccccc3)N12	u	n	n	22µM	n	n	16
O=C(Nc1ccc(F)cc1)[C@H](CSCc1ccccc1)N1Cc2ccccc2C1=O	x	x	x	n	n	x	x
O=C(COC(=O)c1ccccc1)Nc1ncc([N+](=O)[O-])s1	x	x	x	u	x	x	4.6
COc1ccccc1C1CC(c2cccs2)=NN1C(=O)CCC(=O)O (centres undefined)	x	x	x	n	x	n	x
CCC(=O)N1CCN(c2ccc(NC(=O)c3ccc([N+](=O)[O-])o3)cc2Cl)CC1	n	5µM	n	n	u	n	x	C127i cell count=n;HCC4017 viab=2.8µM;H358 tox=1.4µM
CCCC(=O)Nc1c2c(nc3ccccc13)N(c1ccccc1)CC2	u	n	n	n	n	n	x
COc1cccc(Cn2c(=O)c(-c3ccc(Cl)cc3)nc3cncnc32)c1	x	x	n	n	x	n	x
CCc1ccc(NC(=O)C2CCC(CNS(=O)(=O)c3ccc4c(c3)CC(C)N4C(C)=O)CC2)cc1 (centres undefined)	x	x	x	n	u	x	x	C127i cell count=n;HCC4017 viab=u;H358 tox=n
Cc1nc(CSc2nsc(/C=C/N(C)C)c2C#N)cs1	n	n	n	n	6.3µM	u	x	C127i cell count=n
COc1ccc(S(=O)(=O)N2CCN(C(=O)c3cc4c(s3)CCC4)CC2)cc1	x	x	x	16µM	x	x	18
CCS(=O)(=O)C1=NN2C(=N)/C(=C\c3ccc(OS(=O)(=O)c4ccccc4)cc3)C(=O)N=C2S1	x	x	x	14µM	x	u	10
CC(=O)Nc1ccc(C2=NN(c3ccccc3)C(c3ccccc3)C2)cc1 (centres undefined)	x	x	x	u	x	n	36
CCOC(=O)C(C)c1c(C)[nH]c(=S)[nH]c1=O (centres undefined)	n	n	n	n	n	n	x
O=c1cc(-c2ccccc2)oc2ccccc12	x	x	n	n	x	x	x
Cc1cc2c(cc3c(SCc4ccc(Cl)cc4)nncn32)o1	x	x	x	n	n	x	x
O=C(Cc1ccc(Cl)cc1Cl)Nc1cccc(S(=O)(=O)Nc2ccccc2F)c1	n	n	n	u	n	8.9µM	u
COc1cccc2cc(-c3csc(-c4ccc(Cl)cc4)n3)c(=O)oc12	x	x	x	n	n	x	x
SMILES	KDM4E inh	NPSR antag	IMPase Li cell	GCN5L2 inh-1	Epigenetic derep	Sfp PPTase inh	GCN5L2 inh-2	others
COc1ccc(C2C(C#N)=C(N)SC(N)=C2C#N)cc1OC	n	n	n	n	n	u	x
Cc1cc(N2CCN(c3ccc([N+](=O)[O-])c4cccnc34)CC2)c2ccccc2n1	u	u	n	n	7.1µM	n	x	C127i cell count=14µM
O=C(Cn1c(=O)n(Cc2ccc(F)cc2)c(=O)c2sc3ccccc3c21)Nc1ccc(F)cc1F	x	x	x	n	u	x	x	C127i cell count=n
Cc1ccc(S(=O)(=O)/N=C2/C=C(Sc3ncn[nH]3)C(=O)c3ccccc32)cc1	4µM	10µM	n	22µM	n	3.2µM	1.3
O=C(O)c1ccc(N2N=C(c3ccccc3)CC2c2ccccc2)cc1 (centres undefined)	x	x	x	16µM	x	n	14
CCCOc1cccc(-c2cc(C(=O)N/N=C/c3ccccn3)c3ccccc3n2)c1	x	x	x	n	x	n	x
O=C(N/N=C/c1ccccn1)c1cc(-c2ccc(Cl)cc2)nc2ccccc12	u	n	n	n	5µM	n	x	C127i cell count=n;HCC4017 viab=u;H358 tox=u
O=C(O)c1cccc2c1C(=O)c1ccc(-c3ccc(F)cc3OCc3ccccc3)cc1S2(=O)=O	x	x	x	22µM	x	x	u
CN(C)CC1CCn2c(c(C3=C(c4cn(C)c5ccccc45)C(=O)NC3=O)c3ccccc32)C1 (centres undefined)	x	x	x	n	x	n	x
O=C(C1=NN(c2ccccc2)C2C(=O)N(c3cccc(Cl)c3)C(=O)C12)c1ccccc1 (centres undefined)	n	n	n	25µM	n	n	36
COc1cc(/C=C2\CCc3c2nc2ccccc2c3C(=O)O)cc(OC)c1OC	u	n	x	13µM	u	u	20
N#CC1=C(N)n2c(s/c(=C\c3cccs3)c2=O)=C(C#N)C1c1cccs1 (centres undefined)	u	n	x	n	10µM	45µM	x	C127i cell count=14µM
COc1ccc(CCN2C(=O)C(O)=C(C(C)=O)C2c2ccccc2OC)cc1OC (centres undefined)	n	n	n	n	n	n	x
N#Cc1c(-c2cccs2)nc(SCc2ccc(Cl)cc2)[nH]c1=O	n	u	u	25µM	n	79µM	29
CCOn1c(=O)c[n+]([O-])c2ccccc21	u	n	n	n	10µM	u	x	C127i cell count=n;HCC4017 viab=n;H358 tox=n
CN(C)c1cccc(C(=O)Nc2nc3ccc(S(=O)(=O)N4CCCC4)cc3s2)c1	x	x	x	n	n	x	x
Oc1c(N=Nc2ccccn2)ccc2ccccc12	u	u	n	n	10µM	n	x	C127i cell count=n;HCC4017 viab=2µM;H358 tox=1.3µM
